61 compounds from PubChem BioAssay AID504329 (Southern Research Specialized Biocontainment Screening …, 2011) can be followed below.

Several values for one entry are separate records, joined by “and”; a condition that tells them apart may be missing. Equal values may be shown once. Out of some 340,000 compounds screened, about 1,000 (0.29%) were called active. Not all results are given here. Measured potencies and affinities stand elsewhere. Values without a mark were called inactive. Rule as the data show it: inconclusive = inhibition above about 27% without an active follow-up result; inactive = below that.

The assay is described as follows: H1N1 influenza NS1A inhibitors, functional cell based assay (AID 504329). The note with it: percent inhibition, at 12.5 µM, active compounds read high.
Regarding `COC(=O)c1cc(C(=O)OCC(=O)NC2CCS(=O)(=O)C2)cc([N+](=O)[O-])c1` (stereo unspecified), the inhibition is 6.69%.

Take `O=C(CCC1CCCN(C(=O)c2ccoc2)C1)NCc1ccccc1F` (stereo unspecified): the inhibition is -1.5%. As to `COc1ccccc1NC(=O)Nc1nc(CC(=O)Nc2ccc(F)cc2)cs1`, the inhibition is -9.19%. The result for `COc1ccccc1NC(=O)Nc1nc(CC(=O)Nc2ccc(OC)c(OC)c2)cs1` reads -0.35%; that for `O=C(Cn1nnc(-c2ccccc2F)n1)Nc1ccc2c(c1)OCCO2`, -0.7%. `C[C@H](NC(=O)c1nc[nH]c1C(=O)N1CCc2ccccc2C1)c1ccccc1`: the inhibition is -11.5%.

As to `COc1ccc(C(=O)N/N=C/c2ccc3cccc(O)c3n2)cc1`, the inhibition was -2.2%. As for `CCOc1ccc(C(=O)Nc2cccc3cccnc23)cc1`, the figure is -4.15%; as for `O=C(COc1ccc(Cl)cc1)N/N=C/c1cccc2cccnc12`, 2.4%. Consider `O=C(N/N=C/c1cccc2cccnc12)c1ccccc1O`, for which the inhibition was 0.6%. Consider `CCOc1ccccc1C=NNC(=O)c1cccc2ccccc12`, for which the inhibition is -22.3%. As for `COc1ccc(C(=O)N/N=C/c2cccnc2)cc1`, the figure is -5.94%. As for `CCN(CC)CCNC(=O)/C(=C/c1cn(C)c2ccccc12)NC(=O)c1ccc(OC)c(OC)c1`, the figure is -22.9%. With `COC(=O)Cc1[nH]nc2c1C(c1cccc(OC)c1OC)C(C#N)=C(N)O2` (stereo unspecified), the inhibition was -3.61%. Consider `CN(c1ccccc1)S(=O)(=O)CS(=O)(=O)N(C)c1ccccc1`, for which the inhibition is -0.79%.

With `COc1ccccc1CNC(=O)CCCn1nc(C)n2ccnc2c1=O`, the inhibition is -0.77%. As for `CCCOc1ccc(N2CC(C(=O)Nc3ccc(N4CCOCC4)cc3)CC2=O)cc1` (stereo unspecified), the figure is -0.783%; as for `CCCC(C)C(=O)Nc1cccc(NC(C)=O)c1` (stereo unspecified), -2.06%. As to `COc1ccccc1CNC(=O)COC(=O)c1cccc(-n2cnnn2)c1`, the inhibition is -6.66%. With `Cc1ccc(NC(=O)C2CCCN2C(=O)OCc2ccccc2)c(O)c1` (stereo unspecified), the inhibition was 0.49%. As for `COc1cc(/C=C2\SC(N)=NC2=O)cc(Cl)c1O`, the figure is 4.85%; as for `COc1cc(/C=C2\SC(c3ccc(C)cc3)=NC2=O)cc(OC)c1O`, 17.9%. The result for `O=C(CCN1C(=O)c2ccccc2C1=O)NCc1ccccc1` reads 5.94%; that for `CCN(CC)c1ccc(C(=O)O)cc1`, 15.6%.

For `CCN(CC)c1ccc(SS(=O)(=O)O)cc1`, the inhibition was -7.03% and 0.65%.

For the compound `CCN(CC)c1ccc(C(=S)NCc2ccccc2)cc1`, the inhibition was -0.32%. The result for `CCN(CC)c1ccccc1` reads -3.57%; that for `CCN(CC)c1ccc(/C=C2\C(=O)c3ccc(C(=O)O)cc3C2=O)cc1`, 20.7%. As for `CCN(CC)c1ccc(NC(=O)Nc2ccc(C(C)=O)cc2)cc1`, the figure is 7.64%; as for `COC(=O)C1=C(C)N(CCCC(=O)O)C(=O)NC1c1ccccc1OS(=O)(=O)c1ccc([N+](=O)[O-])cc1` (stereo unspecified), 13.1%. Turning to `Cc1cc(C)cc(NC(=O)COC(=O)CCc2ccc(S(=O)(=O)N3CCOCC3)cc2)c1`, the inhibition was 3.45%.

As to `Cc1cccc2cc(C#N)c(SCC(=O)Nc3ccccc3N3CCOCC3)nc12`, the inhibition is -15.7%. For `Cc1ccc([N+](=O)[O-])cc1S(=O)(=O)Nc1ccc(-c2ccc(N3CCOCC3)nn2)cc1`, the inhibition is -3.07%. As for `COC(CNC(=O)c1coc2nc3ccccc3nc12)OC`, the figure is 17%; as for `COCCCNC(=O)c1ccc2c3c(onc13)-c1ccccc1C2=O`, 17.2%; as for `CCOC(=O)N1CCN(C(=O)c2cn(CC)c3ccc(S(=O)(=O)N4CCC(C)CC4)cc3c2=O)CC1`, -9.88%. As for `O=C(NN=C(c1ccccc1)c1ccccn1)c1ccccc1`, the figure is -14.3%; as for `C/C(CC(=O)Nc1ccccn1)=N\NC(=O)c1cnccn1`, -7.52%; as for `CCOc1ccc(C(=O)N/N=C(\c2ccccc2)c2ccccn2)cc1`, -0.16%. The result for `CCc1ccc(NC(=S)N(Cc2ccccc2)Cc2ccccn2)cc1` reads 11.1%. For `O=C(CCc1nnc(COc2ccccc2)o1)NCCc1cccs1`, the inhibition is -7.18%.

With `FC(F)(F)c1ccc(Cl)c(-n2c(-c3cc(C4CC4)[nH]n3)n[nH]c2=S)c1`, the inhibition was 8.02%. The result for `CC(CC(=O)OCC(=O)NC1CCS(=O)(=O)C1)c1ccccc1` (stereo unspecified) reads 4%; that for `CC(=O)N(Cc1cccs1)Cc1cc2ccc(C)c(C)c2nc1Cl`, -4.22%; that for `Cc1nc(Nc2nc3ccccc3o2)nc(C)c1C`, 5%. As for `Cc1ccc2oc(Nc3nc(C)cc(C)n3)nc2c1`, the figure is -7.76%; as for `Cc1ccc2oc(Nc3nc(C)c(C)c(C)n3)nc2c1`, -16.7%.

Turning to `Cc1cc(C)nc(Nc2nc3ccccc3o2)n1`, the inhibition was -16.8%. The result for `CCCSc1nc2cc(C)c(C)cc2n1CC(C)O` (stereo unspecified) reads -12.9%. Turning to `Cc1ccc(C(=O)Nc2cccc(C(F)(F)F)c2)cc1NC(=O)c1c[nH]c2cc(C(F)(F)F)ccc2c1=O`, the inhibition was -5.49%.

Turning to `CC(C)N(C(=O)CN1C(=O)NC2(CCCCCC2)C1=O)C(C)C`, the inhibition was -2.18%. The result for `Cc1cccc(C)c1NC(=O)c1sccc1SCC#N` reads -4.84%; that for `CC[n+]1c(-c2ccccc2)c2cc(N)ccc2c2ccc(N)cc21`, 7.81%. The result for `C[n+]1c2cc(N)ccc2cc2ccc(N)cc21` reads -0.44% and -3.15%; that for `Cc1ccc2c(c1)c1c3n2CCN(C(=O)CCl)C3CCC1` (stereo unspecified), 1.19%; that for `Cc1ccc2c(c1)c1c3n2CCN(C(=O)CN2CCN(C)CC2)C3CCC1` (stereo unspecified), 7.29%. As for `COc1ccc(Nc2nc(N)nc(CSC(=S)N3CCN(C)CC3)n2)cc1`, the figure is -7.34%; as for `CN(C)c1cccc2cccc(N(C)C)c12`, 11.8%. In the case of `CN(C)c1ccc(C2Nc3cccc4cccc(c34)N2)cc1`, the inhibition is 1.96%. As for `CN(C)c1ccc(N=Nc2ccc(S(N)(=O)=O)cc2)cc1`, the figure is 12.4%. The result for `Cc1ccc(N=Nc2ccc(O)cc2)c(Br)c1` reads 10.2%.

The inhibition is the change of the read-out against control, counted positive when it falls.
